Results published in PubChem BioAssay.
Values without a mark were called inactive. Calls of active or inactive are those of the source. Unless noted, no stated cut-off is given here; in the data, active means inhibition above about 44%; inactive means the rest.

Legend:
[1] = StAR promoter reporter inhibitors, counter-screen for LRH-1 inverse agonist project, cell-based, luminescence, high throughput (AID 651611; in the data active means inhibition above about 28%); conditions: StAR promoter luciferase reporter counterscreen, at 3.6 µM, stronger effect = higher value
[2] = target: Nuclear receptor subfamily 5 group A member 2 (Homo sapiens) (UniProt O00482); experiment: NR5A2 activity suppression in reporter cells – cell-based, luminescence, confirmation (AID 651613; in the data active means inhibition above about 42%;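 further: HEK293T cells co-transfected with LRH-1 and StAR promoter luciferase reporter; 0% = vehicle wells and 100% = parental cells lacking receptor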); conditions: cell-based LRH-1 luciferase reporter, inverse agonism; at 3.6 µM; stronger effect = higher value
[3] = target: Steroidogenic factor 1 (Homo sapiens) (UniProt Q13285); experiment: inverse agonism at SF1 nuclear receptor – cell-based, luminescence, high throughput, counter-screen for LRH-1 inverse agonist project (AID 651614); conditions: cell-based SF1 luciferase reporter, at 3.6 µM, stronger effect = higher value;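 further: cells cotransfected with StAR promoter reporter and SF1 expression vector; 0% = vehicle on cells with receptor and 100% = vehicle on cells lacking receptor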
[4] = compounds suppressing VP16-driven luciferase signal – cell-based, luminescence, high throughput, counter-screen for LRH-1 inverse agonist project (AID 651615; in the data active means inhibition above about 33%); conditions: Gal4-VP16 luciferase reporter cells, at 3.6 µM, stronger effect = higher value

Nuclear receptor subfamily 5 group A member 2 (Homo sapiens), sequence (O00482 whole entry, looked up): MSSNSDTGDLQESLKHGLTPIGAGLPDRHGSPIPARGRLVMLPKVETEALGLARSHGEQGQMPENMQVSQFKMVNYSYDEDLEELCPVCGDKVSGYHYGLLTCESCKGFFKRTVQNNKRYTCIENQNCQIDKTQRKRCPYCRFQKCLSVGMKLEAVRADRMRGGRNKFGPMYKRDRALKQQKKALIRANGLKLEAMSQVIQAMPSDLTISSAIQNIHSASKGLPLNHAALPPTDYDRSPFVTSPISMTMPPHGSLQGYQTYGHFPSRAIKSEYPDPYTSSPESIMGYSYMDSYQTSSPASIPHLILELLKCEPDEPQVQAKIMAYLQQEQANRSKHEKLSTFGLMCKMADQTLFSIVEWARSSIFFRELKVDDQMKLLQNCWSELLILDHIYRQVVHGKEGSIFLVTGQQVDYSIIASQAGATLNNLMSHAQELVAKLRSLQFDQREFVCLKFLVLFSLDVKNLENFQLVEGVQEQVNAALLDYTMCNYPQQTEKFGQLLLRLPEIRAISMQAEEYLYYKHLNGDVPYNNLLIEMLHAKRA
Steroidogenic factor 1 (Homo sapiens), sequence (Q13285 whole entry, looked up, the tested form may be a part): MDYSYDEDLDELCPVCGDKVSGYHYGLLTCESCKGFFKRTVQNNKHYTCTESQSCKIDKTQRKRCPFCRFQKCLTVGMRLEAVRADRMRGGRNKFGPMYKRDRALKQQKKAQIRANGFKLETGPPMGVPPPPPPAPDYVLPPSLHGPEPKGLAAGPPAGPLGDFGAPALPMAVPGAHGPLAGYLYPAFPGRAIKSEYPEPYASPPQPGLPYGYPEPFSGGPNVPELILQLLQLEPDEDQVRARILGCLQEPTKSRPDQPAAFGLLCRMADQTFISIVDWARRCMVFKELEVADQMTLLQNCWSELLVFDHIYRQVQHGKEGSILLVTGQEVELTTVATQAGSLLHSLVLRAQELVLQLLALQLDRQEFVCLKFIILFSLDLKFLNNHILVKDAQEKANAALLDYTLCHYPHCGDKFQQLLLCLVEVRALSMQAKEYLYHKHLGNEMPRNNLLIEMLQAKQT

SMILES	inhibition [1]	inhibition [2]	inhibition [3]	inhibition [4]
CCOc1ccc(S(=O)(=O)NCc2ccncc2)cc1	25.8%	61.1% (active)	59.4% (active)	51.8% (active)
Fc1ccc(Br)cc1SCCc1ccncc1	1.89%	45.7% (active)	34.9%	-2.36%
COc1ccc(C(=O)Nc2ccc(S(=O)(=O)N3CCc4ccccc43)cc2)cc1	29.2% (active)	40.6%	44.5% (active)	44.7% (active)
CN(C)c1cc[n+](Cc2c(Cl)cccc2Cl)cc1	7.95%	73.2% (active)	68.2% (active)	45.7% (active)
COc1ccc(C2=Nn3c(nnc3-c3ccccc3OC)SC2)cc1OCC1CC1	49.1% (active)	60.4% (active)	62.8% (active)	24.6%
Cc1cc(N2CCN(c3nc4ccccc4s3)CC2)n2ncnc2n1	21.5%	52.4% (active)	54.6% (active)	50.3% (active)
C#CCN(C[C@@H]1[C@@H](OC(=O)NCC2CCCCC2)[C@@H](OC(=O)NCC2CCCCC2)Cn2c(=O)ccc(=O)n21)S(=O)(=O)c1ccc(C)cc1	38.3% (active)	62.4% (active)	74.5% (active)	70.8% (active)
COc1ccc(CCn2c(C)cc(C(=O)COC(=O)c3ccc(O)cc3O)c2C)cc1	5.91%	41.5% (active)	28.4%	-15%
CCOc1ccc(NC(=O)CSc2nnc(CNC(=O)c3cccs3)o2)cc1	20%	60.3% (active)	59.6% (active)	-0.65%
